Calls of active or inactive are those of the source.
Assay: plasmodial surface anion channel blockers, osmotic lysis – cell-based, P. falciparum Indochina, OD700, 2 h, primary screen (AID 1155);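 further: lysis reports solute entry through the parasite surface anion channel PSAC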
Settings: P. falciparum Indochina infected erythrocytes, higher = more signal, called active from +8 up or from −8 down

z-score, active:
O=C(NCC(O)CO)[C@]1(Cc2ccccc2)N=C(c2ccc(OCCCO)cc2)O[C@@H]1c1ccccc1 (some centres not stated) 12

z-score, inactive:
C=CCOC(=O)[C@@H]1[C@H]2C(=O)O[C@H](c3ccccc3)[C@H](c3ccccc3)N2[C@H](c2ccc(OCCOC(=O)[C@H]3C[C@H]4C(=O)N5CCC[C@H]5C(=O)N4[C@H]3c3ccc(O)cc3)cc2)[C@@]12C(=O)Nc1ccccc12 0.288
C[C@@H]1CC[C@H]2C(=O)N3[C@@H](CC[C@@H](C)[C@@H]3c3cccc(N4CCOCC4)c3)C(=O)N2[C@H]1c1cccc(N2CCOCC2)c1 0.367
COc1ccc(-c2ccccc2[C@@H]2N[C@H](C(=O)O)CC[C@H]2C)cc1 0.443
CN1CCC(CCCO)=CC1C1CC1 (configuration not stated) -1.58
C=CCC(OC(C)=O)[C@@H]1[C@@H](N(Cc2cc3ccccc3o2)C(=O)c2ccc(C)cc2)c2cc(OCCCO)ccc2N1C(=O)c1ccc2ccccc2n1 (some centres not stated) 0.345
C[C@H]1COC(=O)[C@H](Cc2ccccc2)NC(=O)[C@@H](C)COC(=O)[C@H](Cc2ccccc2)NC1=O -0.643
CCN1C(C)=C(C(=O)OC)[C@@H](c2ccccc2)N2C(=O)[C@@]3(C(=O)OC)O[C@@]12[C@@H]1C(=O)N(c2ccccc2)C(=O)[C@@H]13 -0.39
CCCC/C=C/[C@H]([C@@H](O)Cc1ccccc1)N(CC#Cc1ccccc1)Cc1ccccc1Br 1.29
Cc1ccc(S[C@]2(C(=O)NCCCN(C)C)CC(=O)N(C3CCCCC3)[C@@H]2c2ccc(CO)cc2I)cc1 1.35
CO[C@@H]1COC(=O)[C@H](C)NC(=O)CC=C[C@@H](C)[C@H](NS(=O)(=O)c2ccc(C)cc2)COC(=O)CC=C[C@@H]1C -0.207
C=CCNC(=O)[C@H]1[C@@H]2C(=O)O[C@@H](c3ccccc3)[C@@H](c3ccccc3)N2[C@@H](c2ccccc2OCCO)[C@]12C(=O)N(C(=O)OCCOC)c1ccc(C#CCC(C(=O)OC)C(=O)OC)cc12 -0.183
CC(=O)NCCCC[C@@H]1NC(=O)[C@@H]2C[C@H](C(=O)NCCCCCCN(C)C)[C@H](c3ccc(O)cc3)N2C1=O -1.12
C[C@H]1NC(=O)[C@@H](C)NC(=O)[C@@]23C(=O)N[C@@H](Cc4ccccc4)C2[C@H](C)[C@@]2(C)O[C@H]2C3/C=C/C/C=C\CNC1=O (some centres not stated) 0.279
CC(C)N1CC=CC23O[C@@H]4/C=C\CCCOC(=O)C4[C@H]2C(=O)N(CCO)[C@@H]3C1=O (some centres not stated) 0.236
C=CC[C@]1(C(=O)O)N=C(c2ccc(OCCCO)cc2)O[C@H]1c1ccccc1 0.66
CC(C)CNC(=O)[C@@]1(C)c2ccccc2C(=O)N(Cc2ccc(OC(F)(F)F)cc2)[C@H]1c1ccc(CO)cc1 0.251
CO[C@H]1COC(=O)[C@H](Cc2ccccc2)NC(=O)CC=C[C@@H](C)[C@H](OC)COC(=O)CC=C[C@@H]1C -1.22
C=C(COC)/C(=C/C[C@@H](OC(=O)c1ccncc1)c1ccc(OCCO)cc1)c1cc(C(=O)OC)ccc1OC 0.629
CSCC[C@@H]1NC(=O)CC=C[C@@H](C)COC(=O)[C@H](CCSC)NC(=O)CC=C[C@@H](C)COC1=O -0.774
O=C1OCC=C[C@H]2OC34C=CCN(Cc5ccccc5)C(=O)[C@H]3N(CCCCCO)C(=O)[C@@H]4[C@@H]12 (some centres not stated) -0.426
Cc1ccc(S[C@]2(C(=O)NCCN3CCOCC3)CC(=O)N(C3Cc4ccccc4C3)[C@@H]2c2ccc(CO)cc2I)cc1 -0.0443
COC(=O)C[C@H]1O[C@]2(C(=O)N(C)c3ccccc32)[C@@H](C)[C@@H]1[Si](C)(C)c1ccc(OC)cc1 -1.17
CC/C=C/C(=O)N(C[C@@H]1CCCO1)[C@@H]1CC(C(=O)NCCO)=C[C@H](Oc2c(I)cc(CO)cc2OC)[C@H]1O -0.433
C=C[C@H](OC)[C@@H](OC(=O)Nc1ccc(SC)cc1)c1ccc(OC)c(O)c1 2.11
CN1C2C=C(c3ccc(CO)cc3)C(C3C(=O)N(C(N)=O)C(=O)C32)C1c1cccs1 (configuration not stated) -1.44
C=CCN(C(=O)C1N(c2ccc(CCO)cc2)C(=O)C2C(C(=O)O)C3C=CC21O3)C(C)(C)C (configuration not stated) -1.14

— PubChem BioAssay
